Source: PubChem BioAssay (several laboratories)
This is a sample that favours compounds with a hit; in the whole collection about 3.6% have one here.
Autofluor counter: flagged as autofluorescent in microsphere protease counterscreen. fluorescence intensity (no concentration beside the values). actives 3.1% (n = 360,000). compound autofluorescence counterscreen, microsphere flow cytometry; hits give high values. AID 624483; in the data active means fluorescence intensity above about 16000; inconclusive means no clear call, values can overlap the other calls
MazEF act: activators of E. coli MazEF toxin-antitoxin RNase; P0AE70; FAM/BHQ RNA-DNA oligo cleavage fluorescence, 5 h; activation, % at 20 µM; actives 0.32% (n = 350,000); AID 504720; in the data active means activation above about 50%
Anthrax LF inh2: blocks Bacillus anthracis lethal factor protease; multiplex microsphere protease cleavage assay, LF; inhibition, % at 10 µM; actives 0.12% (n = 360,000); P15917; further: plate controls were buffer without enzyme for full effect and enzyme alone for no effect
BoNT-F LC inh: BoNT F light chain protease inhibition. Multiplex microsphere protease cleavage assay, flow cytometry. inhibition, % at 10 µM. actives 0.22% (n = 360,000); in the data active means inhibition above about 35%, passing the limit was not always enough; inconclusive means no clear call, values can overlap the other calls; further: plate controls were buffer without enzyme for full effect and enzyme alone for no effect
BoNT A protease: BoNT A light chain protease inhibition. multiplex microsphere protease substrate cleavage, flow cytometry. inhibition, % at 10 µM. actives 0.17% (n = 360,000). AID 588499; further: plate controls were buffer without enzyme for full effect and enzyme alone for no effect
BoNTA LC inh 2: blocks botulinum neurotoxin A light chain protease; shares compounds with BoNT A protease; multiplex microsphere protease cleavage assay, flow cytometry; inhibition, % at 10 µM; actives 10% (n = 150); AID 602325; in the data active means inhibition above about 24%
LF protease CP2: inhibitors of Bacillus anthracis lethal factor protease | shares compounds with BoNT A protease | multiplex microsphere protease cleavage assay | inhibition, % at 10 µM | actives 7% (n = 150); in the data active means inhibition above about 25%
BoNT-F LC CP2: BoNT/F light chain protease inhibition. actives 7% (n = 150). shares compounds with BoNT A protease. AID 602336. multiplex microsphere protease cleavage assay, flow cytometry. inhibition, % at 10 µM; in the data active means inhibition above about 25%
* hit, by the source's call; i = inactive; ? = inconclusive; . = no result given; + = active, no number. Unless noted, no stated cut-off is given here; in the data, active means inhibition above about 30%; inconclusive means no clear call, values can overlap the other calls; inactive means below that.

SMILES	Autofluor counter	MazEF act	Anthrax LF inh2	BoNT-F LC inh	BoNT A protease	BoNTA LC inh 2	LF protease CP2	BoNT-F LC CP2
Cc1ccsc1C(=O)N1CCCC(C)(C(=O)O)C1 (centres undefined)	4047	.	-5	1	0	.	.	.
COc1ccc2c(C)cc(SCC(=O)NC3CCCC3)nc2c1	4171	-3	-8	1	0	.	.	.
O=c1[nH]cnc2c1sc1nc(-c3ccccc3)c3c(c12)CCCC3	2248	1	0	2	0	.	.	.
CCn1c(SCC(=O)N2CCCCC2C)nnc1-c1ccco1 (centres undefined)	3502	1	-3	12	0	.	.	.
CCCCn1c(N)c(N(CC(C)C)C(=O)CSc2nnc(C)n2-c2ccccc2)c(=O)[nH]c1=O	3377	9	-4	-1	0	.	.	.
Cn1ccc2c(-c3ccc(C(C)(C)C)cc3)cc3c(c21)C1CCC3C1 (centres undefined)	5412	.	-5	0	-1	2	-3	-4
CCN(CC)c1ccc(-c2sc(Nc3ccccc3)n[n+]2-c2ccc(F)cc2)cc1	17190*	-11	44*	1	27	7	14	3
CC1(C)[C@H]2CC=C(CN3CCC(N4CCC(C(=O)N5CCCC5)CC4)CC3)[C@@H]1C2	6453	1	-2	3	-1	.	.	.
COc1ccccc1N1CCN(c2ccc3c(c2)S(=O)(=O)c2cccc(C(=O)NCC4CC4)c2C3=O)CC1	3266	0	-6	-3	0	3	3	15
Cc1cc(-c2ccc([N+](=O)[O-])cc2)cc(C)n1	2884	13	-7	-1	0	.	.	.
CCN(CC)c1ccc2cc(S(=O)(=O)c3ccc(Cl)cc3)c(=O)oc2c1	3309	15	42*	21	68*	26*	25*	15
O=C(NCc1cc(C(F)(F)F)ccc1Cl)c1cccc2c1C(=O)c1ccc(N3CCC(Cc4ccccc4)CC3)cc1S2(=O)=O	5976	i	18	12	7	7	8	16
COc1ccccc1-c1cc2c(c3c1ccn3C)C1CCC2C1 (centres undefined)	4225	.	30*	-10	12	4	0	-6
Cc1cc2ccccc2n1CCNC(=O)C1CC1	3417	-22	44*	23	69*	9	10	4
COc1ccccc1Cc1c(-c2ccc(C#N)cc2)nc2c(Cl)cc(C(F)(F)F)cn12	10081	.	8	1	9	11	3	1
Cc1cc(NC(=O)CCN2C(=O)C3C4CCC(C4)C3C2=O)cc(C)c1Br (centres undefined)	2612	3	1	-5	1	.	.	.
Cn1ccc2c(-c3ccc(C(=O)O)cc3)cc3c(c21)C1CCC3C1 (centres undefined)	6150	.	8	10	0	3	1	8
Cc1oc2ccc(O)cc2c1C(=O)c1ccccc1	3623	15	-5	?	0	.	.	.
O=c1[nH][nH]c2c1[C@H](C1CCCC1)O[C@H](CCc1ccccc1)C2	5750	.	1	-1	1	.	.	.
CCN(CC(=O)NCc1cccs1)c1ccc(S(=O)(=O)N2CCN(C)CC2)cn1	5302	10	-3	-2	-1	.	.	.
CCOc1ccccc1NC1=C(OC)C(=O)C(Nc2ccccc2OCC)=C(OC)C1=O	3574	11	-7	-4	0	.	.	.
CC1CCN(c2ccc3c(c2)S(=O)(=O)c2cccc(C(=O)NCc4ccc(F)cc4)c2C3=O)CC1	3007	+	3	-1	8	5	2	-1
Cn1ccc2c(-c3ccccc3F)cc3c(c21)C1CCC3C1 (centres undefined)	5841	.	-8	2	3	2	-3	-1
Cc1ccc(CC(CC(=O)O)C(=O)NCC23CC4CC(CC(C4)C2)C3)cc1 (centres undefined)	5031	0	-6	-11	0	.	.	.
Cc1nnc(Cn2cnc3c2c(=O)n(C)c(=O)n3C)o1	3720	-6	-10	-5	-5	.	.	.
SMILES	Autofluor counter	MazEF act	Anthrax LF inh2	BoNT-F LC inh	BoNT A protease	BoNTA LC inh 2	LF protease CP2	BoNT-F LC CP2
Cc1cc(C)cc(NC(=O)CCC(=O)Nc2nnc(C(C)C)s2)c1	4873	14	2	0	-1	.	.	.
ON=C(CCc1ccccc1)c1ccccc1	3438	7	-1	4	0	.	.	.
C=CCNC(=S)NNC(=O)c1ccc(OC(C)C)cc1	9572	9	-9	-12	-1	.	.	.
Cc1cc2nc(-c3ccc(F)cc3)c(Cc3cccc(Cl)c3)n2c(C)c1Br	4535	.	-1	-6	2	3	0	6
CCn1c(SCC(=O)N2CCOCC2)nnc1C(C)NC(=O)c1ccccc1 (centres undefined)	4834	2	2	4	3	.	.	.
Cc1cc2ccccc2n1CCNC(=O)C1CCCCC1	2400	-5	27	-27	96*	4	2	6
Cc1[nH]c2ccc(CNS(=O)(=O)c3ccc(S(=O)(=O)N4CCOCC4)cc3)cc2c1C	6262	-1	0	-1	0	2	-3	-2
Cc1ccc(-c2nc3cc(C)c(Br)c(C)n3c2Cc2cccc(Cl)c2)cc1	4668	.	-5	0	1	26*	-2	16
Cc1nc2ccc(NC(=O)[C@@H](NC(=O)c3c(F)cccc3F)C(C)C)cc2s1	8879	-20	40*	14	18	8	15	30*
O=C(NC1CC1)c1cccc2c1C(=O)c1ccc(N3CCC(Cc4ccccc4)CC3)cc1S2(=O)=O	4605	-416	16	16	11	.	.	.
O=C(NCc1cccnc1)c1cc(C2CCCCN2C(=O)OCCF)on1 (centres undefined)	3910	.	2	0	0	.	.	.
CCN(CC)c1ccc(C=Nc2cccc(S(=O)(=O)N3CCOCC3)c2)c(O)c1	3355	2	46*	17	51*	16	14	5
CCCc1nc2oc3c(NCCOCCO)ncnc3c2c2c1COC(C)(C)C2	7131	10	-4	10	4	.	.	.
Cc1ccc(Cn2c(C)c(C(=O)NCc3ccc4c(c3)OCO4)sc2=O)cc1	3895	.	-14	-4	0	.	.	.
Cc1cc2nc(-c3ccccc3)c(Cc3cccc(Cl)c3)n2c(C)c1Br	4680	.	-4	-3	-1	16	-4	12
CC1CCN(c2ccc3c(c2)S(=O)(=O)c2cccc(C(=O)NC4CCCCC4)c2C3=O)CC1	4303	-86	11	6	8	5	6	16
COc1cccc(-c2nnn(CC(C)=O)n2)c1	3521	3	2	-12	0	.	.	.
